The source of these data is PubChem BioAssay (EPA / NIEHS).

Test [1] in a line: ATG_CRE_CIS: Attagene CIS-FACTORIAL HepG2 Assay for human cAMP Responsive Element (CRE) binding protein 3 (AID 2282926). The note with it: HepG2 CRE cis-reporter, Attagene multiplexed mRNA; actives raise or lower the signal. Summed up:
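Endogenous transcription factor activity read via CRE-regulated reporter transcripts in transfected HepG2 cells. After 24 h exposure, RNA was reverse-transcribed, amplified, fluorescently labelled and sized by capillary electrophoresis; gain or loss fitted against DMSO.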

The target in test [2] is CCAAT/enhancer-binding protein beta (Homo sapiens) (UniProt P17676). Kind of test: ATG_C_EBP_CIS: Attagene CIS-FACTORIAL HepG2 Assay for human CCAAT/Enhancer Binding Protein (C/EBP) beta (AID 2282927). The note with it: HepG2 Attagene cis-factorial transcription factor reporter; actives raise or lower the signal. Summed up:
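Endogenous transcription factor activity in human liver HepG2 cells is inferred from induction of a CEBPB-linked reporter mRNA. Exposure lasts 24 h; activity is fitted in both directions relative to DMSO.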

Test [3] is described as follows: ATG_CMV_CIS: Attagene CIS-FACTORIAL HepG2 Assay for human CMV (Internal Marker) (AID 2282928).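 Also: endpoint acts as a background internal control marker rather than a target.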 The note with it: HepG2 CMV promoter reporter, transcription factor profiling; actives raise or lower the signal. The essentials:
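24 h chemical treatment, HepG2 with transient multi-reporter transfection; RNA → oligo(dT) RT → PCR → 6-FAM extension → HpaI digest → CE fluorescence. Bidirectional fit, DMSO negative control.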

The nature of test [4]: ATG_DR4_LXR_CIS: Attagene CIS-FACTORIAL HepG2 Assay for human Liver X Receptor (LXR), DR4 submotif (AID 2282929). The note with it: HepG2 Attagene DR4 cis-reporter, mRNA transcription; actives raise or lower the signal. The essentials: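 Endogenous factor activity at a DR4 cis-element is read as reporter mRNA in transiently transfected HepG2 cells. Exposure lasts 24 h; transcripts are amplified, fluorescently labelled and sized by capillary electrophoresis, with DMSO as baseline.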

The target of test [5] is Aryl hydrocarbon receptor (Homo sapiens) (UniProt P35869). Briefly: ATG_Ahr_CIS: Attagene CIS-FACTORIAL HepG2 Assay for human Aryl Hydrocarbon Receptor (Ahr) (AID 2282930). The note with it: HepG2 AhR cis-factorial reporter transcription; actives raise or lower the signal. The essentials: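 Transient MRTU transfection of HepG2 → 24 h compound exposure → total RNA, oligo(dT) RT → PCR, 6-FAM extension, HpaI cut → CE fluorescence. DMSO = baseline; bidirectional curve fit.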

A short description of test [6]: ATG_AP_1_CIS: Attagene CIS-FACTORIAL HepG2 Assay for human Activator Protein 1 (AP-1) (AID 2282931). The note with it: HepG2 Attagene cis-factorial AP-1 reporter mRNA; actives raise or lower the signal. Summed up:
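Fluorescence of labelled PCR fragments separated by capillary electrophoresis gives reporter mRNA levels. HepG2 with transfected cis-regulated reporter units, 24 h exposure; DMSO serves as baseline for bidirectional curve fits.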

Test [7] can be described thus: ATG_AP_2_CIS: Attagene CIS-FACTORIAL HepG2 Assay for human Activator Protein 2 (AP-2) (AID 2282932). Conditions: HepG2 AP-2 cis-reporter, Attagene transcription factor profiling; actives raise or lower the signal. Summed up: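 Endogenous transcription factor activity is reported through transfected multiplex reporter constructs in HepG2, after 24 h of compound exposure. Transcripts were quantified by RT-PCR and capillary electrophoresis of fluorescent fragments. Bidirectional fit against DMSO.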

Test [8] can be described thus: ATG_BRE_CIS: Attagene CIS-FACTORIAL HepG2 Assay for human Bone Morphogenetic Protein (BMP) Response Element (BRE) (AID 2282933). Conditions: HepG2 BMP response element reporter, Attagene transcription factor profiling; actives raise or lower the signal. The essentials:
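Endogenous transcription factor activity at a BMP response element was monitored in transfected HepG2 cells 24 h after dosing. Fluorescent RT-PCR products were resolved by capillary electrophoresis, and activity was fitted in both directions versus DMSO.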

For test [9], the target named is Retinoic acid receptor alpha (Homo sapiens) (UniProt P10276). Briefly: ATG_DR5_RAR_CIS: Attagene CIS-FACTORIAL HepG2 Assay for human Retinoic Acid Receptor Alpha (RARE), DR5 submotif (AID 2282934). The note with it: HepG2 Attagene cis-factorial RARE DR5 reporter, mRNA; actives raise or lower the signal. Summed up: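 Transient MRTU transfection of HepG2; 24 h compound treatment; TriZol RNA, oligo(dT) RT, PCR, FAM labelling, capillary electrophoresis. Bidirectional fit vs DMSO. Endogenous TF activity at DR5 RARE.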

Test [10] has as its target Transcription factor E2F1 (Homo sapiens) (UniProt Q01094). Kind of test: ATG_E2F_CIS: Attagene CIS-FACTORIAL HepG2 Assay for human E2F Transcription Factor 1 (AID 2282935). The note with it: HepG2 Attagene cis-reporter, E2F reporter RNA transcripts; actives raise or lower the signal. Summed up:
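Gain or loss of reporter transcript, fitted against DMSO, reflects E2F1-driven transcription. Transiently transfected HepG2 dosed 24 h before RNA isolation. Quantified by fluorescent RT-PCR products separated by capillary electrophoresis.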

The nature of test [11]: ATG_E_Box_CIS: Attagene CIS-FACTORIAL HepG2 Assay for human Enhancer Box (E-box) (AID 2282936). The note with it: HepG2 E-box cis-reporter transcription, actives raise or lower the signal. The essentials: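 E-box-driven reporter transcripts measured in transiently transfected HepG2 after 24 h exposure: RNA reverse-transcribed, PCR-amplified, fluorescently labelled, digested and resolved by capillary electrophoresis. Gain or loss relative to DMSO.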

Test [12] is described as follows: ATG_M_61_CIS: Attagene CIS-FACTORIAL HepG2 Assay for M61 Transcription Factor (Internal Marker) (AID 2282937). The note with it: HepG2 Attagene CIS-FACTORIAL M61 internal marker reporter; actives raise or lower the signal. The essentials: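 This endpoint serves as an internal background control within a multiplexed HepG2 cis-reporter panel. Cells are exposed for 24 h; reporter mRNA is amplified, fluorescently labelled and sized by capillary electrophoresis, with DMSO as negative control.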

Test [13] in a line: ATG_EGR_CIS: Attagene CIS-FACTORIAL HepG2 Assay for human Early Growth Response 1 (EGR1) (AID 2282938). Conditions: HepG2 Attagene CIS-FACTORIAL EGR reporter mRNA; actives raise or lower the signal. Summed up: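 HepG2, transient MRTU transfection (cis promoters), 24 h compound. RNA → RT (oligo-dT) → PCR → 6-FAM labelling → HpaI cut → CE fluorescence. Bidirectional fit, DMSO baseline.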

Test [14] in a line: ATG_M_19_CIS: Attagene CIS-FACTORIAL HepG2 Assay for M19 Transcription Factor (Internal Marker) (AID 2282939). The note with it: HepG2 Attagene CIS-FACTORIAL M19 internal marker reporter; actives raise or lower the signal. Summed up:
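Background-control endpoint from a multiplexed HepG2 reporter panel. Cells carrying cis-regulated reporter constructs are treated 24 h, then reporter transcripts are amplified, fluorescently labelled and sized by capillary electrophoresis. DMSO defines baseline.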

A short description of test [15]: ATG_ERE_CIS: Attagene CIS-FACTORIAL HepG2 Assay for Estrogen Response Element (ERE) (AID 2282940). The note with it: HepG2 ERE cis-reporter, Attagene RNA transcript; actives raise or lower the signal. The essentials:
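Cells used were human hepatoma HepG2, transfected with multiple reporter transcription units under cis-regulatory promoters. Reporter mRNA, read 24 h post-dosing via fluorescent RT-PCR products on capillary electrophoresis, was fitted bidirectionally relative to DMSO.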

A short description of test [16]: ATG_Ets_CIS: Attagene CIS-FACTORIAL HepG2 Assay for human Erythroblast Transformation Specific (ETS) (AID 2282941). The note with it: HepG2 ETS cis-reporter transcription, actives raise or lower the signal. Summed up: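 Cis-regulated reporter mRNA induction in HepG2 (transient transfection), 24 h exposure, RT-PCR plus capillary electrophoresis detection; DMSO serves as negative control and baseline.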

Test [17] concerns the target Hepatocyte nuclear factor 3-beta (Homo sapiens) (UniProt Q9Y261). Kind of test: ATG_FoxA2_CIS: Attagene CIS-FACTORIAL HepG2 Assay for human Forkhead box A2 (FOXA2) (AID 2282942). Conditions: HepG2 cis-reporter transcription factor activity, 24 h; actives raise or lower the signal. The essentials: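 Cells: HepG2, transient multiplex reporter transfection. Exposure 24 h. Detection: reporter-specific RT-PCR, fluorescent labelling, restriction digest, capillary electrophoresis. Analysis: bidirectional curve fit, DMSO as negative control.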

The nature of test [18]: ATG_FoxO_CIS: Attagene CIS-FACTORIAL HepG2 Assay for human Forkhead box O (FoxO) (AID 2282943). The note with it: HepG2 Attagene cis-reporter, FoxO element, mRNA; actives raise or lower the signal. Summed up: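 HepG2, transient MRTU transfection (cis element, endogenous TFs). Dose 24 h. TriZol RNA → oligo(dT) RT → PCR → 6-FAM primer extension → HpaI cut → CE. Gain/loss vs DMSO.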

A short description of test [19]: ATG_GATA_CIS: Attagene CIS-FACTORIAL HepG2 Assay for human GATA Binding Protein (AID 2282944). The note with it: HepG2 GATA cis-element reporter, Attagene multiplex mRNA; actives raise or lower the signal. The essentials: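 Endogenous transcription factor activity was captured through cis-promoter-driven reporters in transfected HepG2 cells. After 24 h exposure, reporter transcripts were quantified by RT-PCR with fluorescent capillary electrophoresis, and responses fitted both directions against DMSO.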

Test [20] can be described thus: ATG_GLI_CIS: Attagene CIS-FACTORIAL HepG2 Assay for human Zinc Finger Protein GLI1 (AID 2282945). The note with it: HepG2, Attagene cis-factorial reporter mRNA, GLI element; actives raise or lower the signal. Summed up:
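Bidirectional curve fits relative to DMSO, using reporter mRNA levels from RT-PCR plus capillary electrophoresis. Cells were HepG2 transiently carrying cis-regulated reporter constructs, harvested 24 h after dosing.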

Active and inactive are the calls of the source. The calls were made as follows: active = hit-call score of the fitted dose curve at least 0.9, where 1 is the maximum; inactive = score below 0.9.

Hepatocyte nuclear factor 3-beta (Homo sapiens), sequence (Q9Y261 whole entry, looked up): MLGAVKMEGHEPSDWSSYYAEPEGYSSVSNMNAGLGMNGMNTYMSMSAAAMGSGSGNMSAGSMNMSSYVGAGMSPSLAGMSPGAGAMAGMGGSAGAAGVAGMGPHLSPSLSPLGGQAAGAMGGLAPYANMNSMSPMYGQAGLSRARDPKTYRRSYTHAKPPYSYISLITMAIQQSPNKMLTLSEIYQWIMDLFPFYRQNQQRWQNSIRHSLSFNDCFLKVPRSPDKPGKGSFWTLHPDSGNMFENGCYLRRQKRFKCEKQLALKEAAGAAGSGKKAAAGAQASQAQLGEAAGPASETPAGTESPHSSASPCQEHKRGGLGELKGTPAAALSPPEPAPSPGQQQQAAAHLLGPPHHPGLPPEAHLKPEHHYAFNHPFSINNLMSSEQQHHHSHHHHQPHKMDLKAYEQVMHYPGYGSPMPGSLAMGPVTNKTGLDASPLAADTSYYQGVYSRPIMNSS
Transcription factor E2F1 (Homo sapiens), sequence (Q01094 whole entry, looked up): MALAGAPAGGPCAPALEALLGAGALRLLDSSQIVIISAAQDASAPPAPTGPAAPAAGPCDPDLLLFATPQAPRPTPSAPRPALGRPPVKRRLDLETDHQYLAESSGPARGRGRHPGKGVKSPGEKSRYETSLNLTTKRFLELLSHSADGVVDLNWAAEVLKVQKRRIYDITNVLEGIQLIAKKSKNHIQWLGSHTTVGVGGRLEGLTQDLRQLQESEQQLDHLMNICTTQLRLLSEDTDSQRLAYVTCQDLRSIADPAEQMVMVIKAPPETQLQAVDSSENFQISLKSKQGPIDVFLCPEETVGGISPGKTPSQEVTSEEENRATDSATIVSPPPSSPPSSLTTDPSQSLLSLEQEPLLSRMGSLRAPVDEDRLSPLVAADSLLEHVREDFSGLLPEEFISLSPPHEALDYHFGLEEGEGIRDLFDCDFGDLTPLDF
CCAAT/enhancer-binding protein beta (Homo sapiens), sequence (P17676 whole entry, looked up): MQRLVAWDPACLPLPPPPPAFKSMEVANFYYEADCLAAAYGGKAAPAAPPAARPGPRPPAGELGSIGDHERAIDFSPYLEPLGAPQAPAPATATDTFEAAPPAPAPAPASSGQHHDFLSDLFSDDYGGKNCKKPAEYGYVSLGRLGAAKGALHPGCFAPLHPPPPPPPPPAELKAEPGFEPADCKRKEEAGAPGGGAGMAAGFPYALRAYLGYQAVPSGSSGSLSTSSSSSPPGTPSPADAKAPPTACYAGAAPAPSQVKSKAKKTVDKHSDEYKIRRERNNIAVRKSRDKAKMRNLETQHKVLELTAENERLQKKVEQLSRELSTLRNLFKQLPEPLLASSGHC
Retinoic acid receptor alpha (Homo sapiens), sequence (P10276 whole entry, looked up): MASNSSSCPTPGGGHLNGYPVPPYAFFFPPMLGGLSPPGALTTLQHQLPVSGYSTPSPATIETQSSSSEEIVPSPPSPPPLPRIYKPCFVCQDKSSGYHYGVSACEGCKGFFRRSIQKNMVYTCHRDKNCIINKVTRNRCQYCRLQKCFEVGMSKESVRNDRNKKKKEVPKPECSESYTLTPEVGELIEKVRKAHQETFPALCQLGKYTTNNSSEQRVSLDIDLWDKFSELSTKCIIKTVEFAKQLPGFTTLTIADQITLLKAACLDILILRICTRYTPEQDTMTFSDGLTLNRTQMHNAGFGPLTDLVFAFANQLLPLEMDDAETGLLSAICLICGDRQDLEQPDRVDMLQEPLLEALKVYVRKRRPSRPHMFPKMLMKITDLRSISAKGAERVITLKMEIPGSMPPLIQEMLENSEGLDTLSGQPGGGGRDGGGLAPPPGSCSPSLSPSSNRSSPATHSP
Aryl hydrocarbon receptor (Homo sapiens), sequence (P35869 whole entry, looked up): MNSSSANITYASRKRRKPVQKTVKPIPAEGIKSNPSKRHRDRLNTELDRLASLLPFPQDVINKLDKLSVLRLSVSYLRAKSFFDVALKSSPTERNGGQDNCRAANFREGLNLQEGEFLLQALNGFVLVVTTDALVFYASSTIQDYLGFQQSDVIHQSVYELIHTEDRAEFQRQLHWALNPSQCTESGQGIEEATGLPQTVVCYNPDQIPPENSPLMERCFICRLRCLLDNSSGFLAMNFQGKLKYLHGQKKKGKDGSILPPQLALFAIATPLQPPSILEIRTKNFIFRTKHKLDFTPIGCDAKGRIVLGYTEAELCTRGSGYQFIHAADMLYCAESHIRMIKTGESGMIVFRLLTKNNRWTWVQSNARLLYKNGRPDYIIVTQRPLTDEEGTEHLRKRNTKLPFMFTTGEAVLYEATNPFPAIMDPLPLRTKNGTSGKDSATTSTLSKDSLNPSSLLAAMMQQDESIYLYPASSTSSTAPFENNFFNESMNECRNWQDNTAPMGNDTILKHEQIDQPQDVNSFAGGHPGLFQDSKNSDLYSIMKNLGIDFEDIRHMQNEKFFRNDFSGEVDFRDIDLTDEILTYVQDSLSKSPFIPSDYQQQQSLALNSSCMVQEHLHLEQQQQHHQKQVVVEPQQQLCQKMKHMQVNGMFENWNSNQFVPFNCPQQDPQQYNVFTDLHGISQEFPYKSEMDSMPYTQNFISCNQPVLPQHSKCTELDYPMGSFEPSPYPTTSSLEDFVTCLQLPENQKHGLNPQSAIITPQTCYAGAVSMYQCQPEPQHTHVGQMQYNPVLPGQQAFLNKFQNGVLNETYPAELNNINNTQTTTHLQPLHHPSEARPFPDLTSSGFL

As to `Nc1ncn([C@@H]2O[C@H](CO)[C@@H](O)[C@H]2O)c(=O)n1`, the AC50 in test [1] was 9.4 µM (active); in test [2] it was 15.4 µM (active); in test [11] it was 27.5 µM (active); in [16], 39.5 µM (active). The call in test [3], in test [4], in test [5], in [6], in test [7] and in test [8] was inactive. Further, the result in test [9], in test [10], in test [12], in test [13], in test [14] and in [15] was inactive. Moreover, the call in [17], in test [18], in test [19] and in test [20] was inactive.
In the case of `c1cc(C(c2ccc(OCC3CO3)cc2)C(c2ccc(OCC3CO3)cc2)c2ccc(OCC3CO3)cc2)ccc1OCC1CO1` (stereo not given), the concentration at half-maximal activity (AC50) was 30.7 µM (active) in test [1], 64.3 µM (active) in [3], 33.1 µM (active) in [4] and 39.5 µM (active) in test [13]. Further, the result in test [2], in test [5], in test [6], in test [7], in test [8] and in test [9] was inactive. Besides, the call in test [10], in test [11], in [12], in test [14], in test [15] and in test [16] was inactive. The molecule was classed as inactive in test [17], in test [18], in [19] and in [20].
As to `CCc1nccnc1C`, the molecule was called inactive in test [1], in [2], in [3], in test [4], in test [5] and in test [6]. Further, the call in [7], in test [8], in [9], in [10], in test [11] and in test [12] was inactive. Also, the result in test [13], in test [14], in test [15], in test [16], in test [17] and in [18] was inactive. Moreover, the call in test [20] was inactive.
Take `C=CC(C)(CCC=C(C)C)OC(=O)CC(C)C` (stereo not given): the outcome in test [1], in [2], in test [5], in test [7], in test [8] and in [9] was inactive. Moreover, the molecule was classed as inactive in test [10], in test [11], in [12], in [13], in test [14] and in test [16]. Moreover, the result in test [17], in [18] and in test [20] was inactive. The AC50 in test [3] is 75.3 µM (active); in test [4] it was 133 µM (active); in test [6], 119 µM (active); in [15] it was 74.1 µM (active).
As for `Cc1ccc(OC(=O)CC(C)C)cc1`, the result in test [1], in test [2], in test [3], in [4], in test [5] and in test [6] was inactive. Further, the call in test [7], in [8], in test [9], in [10], in test [11] and in test [12] was inactive. The molecule was called inactive in [13], in test [14], in test [15], in test [16], in test [17] and in test [18]. The call in test [20] was inactive.
As to `CCCCCCCCO[C@@H]1O[C@H](CO)[C@@H](O)[C@H](O)[C@H]1O`, the molecule was called inactive in test [1], in test [2], in test [3], in [4], in test [5] and in test [6]. The result in test [7], in test [8], in test [9], in test [10], in [11] and in test [12] was inactive. Moreover, the result in test [13], in [14], in test [15], in test [16], in test [17] and in test [20] was inactive.
For `Cc1ccc2oc(=O)ccc2c1`, the molecule was classed as inactive in test [1], in test [2], in test [3], in test [4], in [5] and in [6]. In addition, the result in test [7], in [8], in test [9], in test [10], in test [11] and in test [12] was inactive. Moreover, the molecule was called inactive in test [13], in [14], in test [15], in test [16], in test [17] and in test [18]. Also, the outcome in test [19] and in test [20] was inactive.

Broadly, the AC50 is the midpoint of the concentration-response curve, whichever way the signal moves.
